Data: PMC4336329 (PLoS ONE, 2015)
The whole screen tested about 310,000 compounds, of which about 14,000 (4.5%) showed an effect of 50% or more. The effect is printed as a negative number. This is one part of a sample in which strong results are shown more often than they occur.

Each compound was assayed against human ether-à-go-go-related gene (hERG) potassium channel (human, UniProt Q12809) (assay: primary screen, population patch clamp on CHO cells stably expressing hERG; higher = less effect of the substance).
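Note: peak tail current of the secondary pulse compared with the same well before compound.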

Sequence of human ether-à-go-go-related gene (hERG) potassium channel (Q12809 whole entry, looked up): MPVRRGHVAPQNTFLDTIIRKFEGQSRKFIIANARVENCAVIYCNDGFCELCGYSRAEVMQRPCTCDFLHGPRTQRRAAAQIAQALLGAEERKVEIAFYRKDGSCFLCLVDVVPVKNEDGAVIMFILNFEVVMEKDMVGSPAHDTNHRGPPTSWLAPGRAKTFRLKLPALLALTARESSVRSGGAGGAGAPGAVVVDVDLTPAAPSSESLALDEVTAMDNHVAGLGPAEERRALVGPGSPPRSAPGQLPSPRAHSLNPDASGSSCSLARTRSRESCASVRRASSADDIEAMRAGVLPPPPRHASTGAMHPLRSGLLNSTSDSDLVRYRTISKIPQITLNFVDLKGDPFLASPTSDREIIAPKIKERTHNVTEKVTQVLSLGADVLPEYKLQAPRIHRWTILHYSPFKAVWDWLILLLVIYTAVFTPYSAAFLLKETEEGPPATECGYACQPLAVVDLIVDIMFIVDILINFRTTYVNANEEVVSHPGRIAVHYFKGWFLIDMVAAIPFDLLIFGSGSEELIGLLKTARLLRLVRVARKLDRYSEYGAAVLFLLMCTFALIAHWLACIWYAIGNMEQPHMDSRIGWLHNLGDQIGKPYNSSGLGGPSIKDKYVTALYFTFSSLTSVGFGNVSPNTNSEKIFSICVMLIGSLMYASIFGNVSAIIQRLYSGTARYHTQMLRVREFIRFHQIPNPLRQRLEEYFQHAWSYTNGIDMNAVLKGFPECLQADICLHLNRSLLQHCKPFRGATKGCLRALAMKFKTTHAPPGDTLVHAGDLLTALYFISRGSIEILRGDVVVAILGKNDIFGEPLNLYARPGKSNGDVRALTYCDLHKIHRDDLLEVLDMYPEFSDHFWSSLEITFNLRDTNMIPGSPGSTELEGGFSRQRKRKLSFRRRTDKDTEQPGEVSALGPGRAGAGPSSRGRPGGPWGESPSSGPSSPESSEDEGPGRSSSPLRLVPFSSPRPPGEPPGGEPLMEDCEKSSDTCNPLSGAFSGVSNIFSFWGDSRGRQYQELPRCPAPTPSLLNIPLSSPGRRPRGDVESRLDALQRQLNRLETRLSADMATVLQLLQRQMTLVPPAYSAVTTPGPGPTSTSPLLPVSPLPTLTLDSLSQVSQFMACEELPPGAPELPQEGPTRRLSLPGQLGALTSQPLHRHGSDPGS

SMILES	hERG current change (%, negative = inhibition) at 10uM
CCOc1ccc(-c2c(C)n(-c3ccc(OCC)cc3)c3[n+]2CCCCC3)cc1.[O-][Cl+3]([O-])([O-])[O-]	-77.7%
CC(=O)c1cccc(NC(=S)NC(=O)c2ccc(C)cc2)c1	22.4%
Cl.Nc1nonc1C(=O)NCCNCc1ccccc1OCc1ccc(F)cc1	-65.9%
OCC1(Cc2ccccc2)CCCN(Cc2c[nH]c3ccccc23)C1 (centres unmarked)	-27%
COc1ccc(N2CCN(CCNC(=O)C3CCN(S(=O)(=O)c4cccs4)CC3)CC2)cc1	-50.7%
Cc1oc(-c2ccc(Cl)cc2)nc1CS(=O)CC(=O)NCc1ccco1 (centres unmarked)	-35.6%
COc1cc(CO)ccc1Oc1nc2ccccc2n2cnnc12	10.7%
Cc1ccc(CNC(=O)CSc2nc3ccccc3c(=O)n2CCCO)cc1	-73%
CC(=O)Nc1ccc(C(=O)OCCC(C)C)cc1	-17.4%
O=C(Nc1ccccn1)N1CCOCC1	15.1%
COc1ccccc1Nc1nnc(SCc2cc(=O)n3cc(C)ccc3n2)s1	-12.8%
CCOC(=O)c1sc(NC(=O)CSc2nnnn2-c2ccccc2)c(C(=O)OCC)c1C	4.34%
COc1ccc(C(C)=O)cc1COC(=O)CCNS(=O)(=O)c1ccc(C)c(C)c1	-38.3%
CCCNC(=O)c1cccc(COCC(F)(F)F)c1	-2.57%
Cc1ccc(CNS(=O)(=O)c2ccc3c(c2)NC(=O)C(C)S3)cc1 (centres unmarked)	-1.22%
Cc1nn(C)cc1C(=O)NNC(=S)Nc1ccc(Cl)cc1	12.6%
COc1ccc(Cn2nnnc2C(c2cc3cc(C)ccc3[nH]c2=O)N2CCOCC2)cc1 (centres unmarked)	-50.2%
Cc1ccccc1SCC(=O)Nc1cc(C(F)(F)F)ccc1N1CCOCC1	-1.77%
O=C(CC12CC3CC(CC(C3)C1)C2)Nc1ccc2c(c1)COC2=O	-9.44%
Cc1cc(C(=O)N/N=C/c2ccco2)c2ccccc2n1	1.37%
CC1CC(OC(=O)c2ccccc2)(c2ccccc2)C(C)CN1C (centres unmarked)	-8.66%
NNC(=O)c1ccc(Cl)cc1	2.74%
CCCc1nnc(SCC(=O)O)n1/N=C/c1ccc2c(c1)OCO2	-7.5%

SMILES	hERG current change (%, negative = inhibition) at 10uM
NS(=O)(=O)c1ccc2nc(NC(=O)CS(=O)(=O)c3ccccc3)sc2c1	26.8%
Cc1ccc2nc(N3CCN(C)CC3)c(C=O)c(=O)n2c1	5.3%
COc1ccccc1/C=C1\C(=O)Nc2ccccc21	2.99%
O=C(CN(CC(=O)N1CCOCC1)S(=O)(=O)c1ccc(Br)s1)N1CCOCC1	12.8%
Cc1ccc(NS(=O)(=O)c2cc([N+](=O)[O-])ccc2NNC(=S)Nc2cc(C)ccc2C)c(C)c1	-0.00412%
COC(=O)C1C(O)=C(C(C)=N)C(=O)CC1(C)C (centres unmarked)	22.9%
C=C1C(C(=O)N2CCOCC2)C1C(=O)N1CCOCC1 (centres unmarked)	5.16%
C[C@H](NCCc1ccc(O)cc1)[C@H](O)c1ccc(O)cc1.Cl	6.27%
CC(C)(C)c1ccc(-c2nnc(NC(=O)c3ccccc3)s2)cc1	-13.6%
CCN(CC(=O)Nc1ccc(Br)c(C)c1)CC(=O)NC(C)C	-4.86%
CCN(CC)S(=O)(=O)c1ccc(S(=O)(=O)N2CCN(CCC#N)CC2)cc1	8.45%
CCOC(=O)c1c(C)n(C)c2ccc(O)c(CN3CCN(C)CC3)c12	-3.46%
COc1ccc(-c2cnc(N)n2CC2CCCO2)cc1 (centres unmarked)	-5.53%
Cc1ccc(NC(=O)CN2CCOCC2)cc1C	14.3%
CCN(CC)c1ncnc2sc(C(=O)N3CCN(c4ccc(OC)cc4)CC3)c(C)c12	-41.5%
Cc1cc(C(=O)Nc2c(F)c(F)c(F)c(F)c2F)n(-c2ccccc2)n1	-59.1%
COC(=O)CN1C(=O)C(O)(CC(=O)c2cccc(Br)c2)c2ccccc21 (centres unmarked)	-11.7%
Cc1ccc(NC(=O)[C@H](NC(=O)[C@@H]2Cc3ccccc3CN2)c2ccccc2)cc1	-64.1%
Cc1ccc(N2C(=O)C3C4CC(=O)C(c5ccccc54)C3C2=O)cc1C (centres unmarked)	-12.3%
CCc1cccc(OCCCn2ccnc2)c1.O=C(O)C(=O)O	-25.7%
CCc1cc(=O)oc2cc(C)cc(OCC(=O)N3CCC(C(=O)NC(C)C)(c4ccccc4)CC3)c12	-43.6%
Cc1nn(-c2cc(N3CCNCC3)ccc2[N+](=O)[O-])c(=O)c2ccccc12	-11.4%
Cc1ccccc1NC(=O)NCc1ccc2c(c1)OCO2	11.6%

SMILES	hERG current change (%, negative = inhibition) at 10uM
COc1cccc2sc(N(CCCN(C)C)C(=O)c3sc4ccccc4c3Cl)nc12.Cl	-24.6%
C/C(=N\NC(=O)C1CC1)c1ccc(OC(F)F)cc1	9.94%
Cc1cccn2c(=O)c(/C=C(\C#N)S(=O)(=O)c3ccccc3)c(N3CCC(C(N)=O)CC3)nc12	-75.4%
O=C(CN(C(=O)c1csnn1)c1cccc2c1CCCC2)NCc1ccccc1	-5.19%
Nc1nc(Nc2ccccc2)nc(N2CCCC2)c1[N+](=O)[O-]	-34.5%
CC1CCN(CCCOc2ccc(Cl)cc2Br)CC1	-76.3%
COc1cc(CN(C)Cc2nc3cc(C(F)(F)F)ccc3c(=O)[nH]2)ccc1OC(F)F	-66.5%
COc1ccc(CCNC(=O)/C(=C/c2cccnc2)NC(=O)c2ccccc2)cc1OC	-3.35%
COc1ccc(Br)cc1CN(C)CC(=O)NCCc1ccccc1.O=C(O)C(=O)O	-14.7%
O=C(C1CCCCC1)N1CC(=O)N2CCc3ccccc3C2C1 (centres unmarked)	10.2%
COc1ccc(OC)c(N(CC(=O)N2CCC(C)CC2)S(=O)(=O)c2ccccc2)c1	-22.2%
COC(=O)/C(=C/c1ccccc1)NC(=O)c1ccco1	4.23%
CCn1c(N2CCN(C(=O)c3ccco3)CC2)nc2ccccc21	-50.7%
Br.O=C(Cn1c(NCCCO)nc2ccccc21)c1ccc(F)cc1	-9.54%
Cc1ccc(S(=O)(=O)N(C)CC(=O)Nc2ccccc2)cc1	-20%
N=c1c(C(=O)NCCN2CCOCC2)cc2c(=O)n3ccccc3nc2n1CCCN1CCOCC1	-4.43%
CCOc1cc(N2CCOCC2)c(OCC)cc1NC(=O)CCS(=O)(=O)c1ccc(Cl)cc1	-35.5%
O=C(NC1CCN(Cc2ccccc2)CC1)c1cccc(S(=O)(=O)Nc2ccc(Br)cc2)c1	-59.7%
O=C(CSc1nc2ccccc2c(=O)n1CCCC(=O)N1CCCC1)NCc1ccco1	-62.4%
CN(C)C=O.CNC(=O)CSc1nc2nc(C)cc(C)n2n1	0.176%
O=[N+]([O-])c1ccc(CSc2nc3ncc(Br)cc3[nH]2)cc1	6.04%
Cc1ccc(-c2csnn2)cc1	6.13%
O=C(O)/C=C/c1ccc2c(c1)OCCO2	-25%

SMILES	hERG current change (%, negative = inhibition) at 10uM
COc1ccc(CN2CCN(CCc3ccccc3)C(CCO)C2)c(O)c1 (centres unmarked)	-71.7%
CSc1ccccc1C(=O)N1CCOCC1	20%
CC(C)CN(C(=O)CSc1nn(-c2ccc(Cl)cc2)c(=S)s1)C1CCS(=O)(=O)C1 (centres unmarked)	-20.1%
COc1ccc(C2=NN(C(=O)CSc3nc(=O)n4ccc(C)cc4n3)C(c3ccc(C)cc3)C2)cc1 (centres unmarked)	5.1%
Cc1cc(Nc2ccc([N+](=O)[O-])cc2)c2ccccc2n1	-20%
Cc1cc(C)c2c(n1)SCC(=O)N2CC(=O)Nc1cc(F)ccc1F	-7.16%
CC(C)CCOP(=O)(c1ccc(N(C)C)cc1)C(O)c1ccc(C(C)C)cc1 (centres unmarked)	11.7%
COc1ccc(NC(=O)CN(C)C(=O)c2cc(S(=O)(=O)N3CCCCCC3)ccc2OC)cc1	-24%
COc1cc(OC)cc(C(=O)N[C@H](C(=O)Nc2ccc(NC(C)=O)cc2)C(C)C)c1	13%
O=C(c1ccc2c(c1)OCO2)C1CCCN(Cc2c(F)ccc(F)c2F)C1 (centres unmarked)	-15.8%
Cc1ccc(/C=N/Nc2ccc(Cl)c(C(=O)O)c2)s1	10%
Cc1ccc(C(=O)Nc2cccc(S(=O)(=O)N3CCCC3)c2)o1	-9.98%
Cc1cc(N2CCN(Cc3cn(C)nc3-c3cccc(Cl)c3)CC2)cc(C)n1	-65%
CCOC(=O)c1cc(-c2cccs2)nc2c1c(C)nn2-c1ccccn1	17.2%
Cc1ccc(OCCN2CCN(c3nc(NCc4ccco4)c4ccccc4n3)CC2)cc1	-62.6%
O=C(CCN1CCOCC1)Nc1ccc(F)cc1	-10.5%
Cc1nn2cc(-c3ccc(Cl)cc3)cnc2c1Br	10.3%
COC(=O)c1ccccc1NC(=O)CCC(=O)N1CCSc2ccccc21	-12.1%
O=C(COc1ccc(F)cc1)Nc1cc(S(=O)(=O)N2CCCCC2)ccc1N1CCCCC1	9.98%
CN=C1C=C/C(=N/N=c2\ccn(O)cc2C)C=C1C	-32.6%
COc1cc2c(cc1OC)-c1c(OC)c(OC)c(OC)c3ccnc(c13)C2=O	-53.8%
CC(C)(C)C(=O)N1CCN(CCN2C(=O)c3cccc4cccc(c34)C2=O)CC1	3.09%
CN1C(=O)C(=Cc2ccc(N3CCOCC3)c([N+](=O)[O-])c2)C(=O)N(C)C1=O	11.4%
